Tb PFK inh-1 – blocks T. brucei phosphofructokinase; O15648; T. brucei PFK, ADP-Glo luminescence; Potency, µM (top dose mostly 57.5 µM), most hits filed as inhibitors; 0.17% of 330,000 active; AID 485367; further: nearly all actives have a fitted effect of over 60% in size
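Activity is normalized to no-enzyme wells (full inhibition) and 1.25 nM enzyme wells (no inhibition). Reaction: 0.5 mM F6P, 0.1 mM ATP, 45 min RT, ADP-Glo luminescence; concentration-response curves fitted and classed by quality.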
GLP1R inv ag – inverse agonists of human GLP-1 receptor; 1.6% of 410,000 active; Potency, µM (top dose mostly 38.3 µM), hits mostly inhibitors; HEK293 GLP-1R CRE-luciferase, luminescence, 24 h; GLP-1R form is constitutively active; P43220; further: nearly all actives have a fitted effect of over 55% in size
Target sequence (P43220 whole entry, looked up): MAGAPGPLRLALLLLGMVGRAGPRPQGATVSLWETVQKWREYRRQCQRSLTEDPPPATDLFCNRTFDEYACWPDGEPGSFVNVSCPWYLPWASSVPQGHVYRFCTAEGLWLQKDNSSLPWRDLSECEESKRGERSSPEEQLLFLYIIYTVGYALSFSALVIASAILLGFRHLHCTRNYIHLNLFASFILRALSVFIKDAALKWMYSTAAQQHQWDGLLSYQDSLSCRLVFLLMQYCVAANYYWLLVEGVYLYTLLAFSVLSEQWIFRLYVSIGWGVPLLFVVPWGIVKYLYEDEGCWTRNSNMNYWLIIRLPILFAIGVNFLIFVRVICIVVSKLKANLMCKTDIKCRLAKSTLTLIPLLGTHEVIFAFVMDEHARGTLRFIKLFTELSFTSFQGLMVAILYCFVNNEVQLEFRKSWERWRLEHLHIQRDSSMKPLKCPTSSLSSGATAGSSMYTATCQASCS
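Constitutively active GLP-1R drives a cAMP-responsive luciferase in stably transfected HEK293 cells; test compounds are added after overnight (12 h) attachment and left 24 hr, and signal loss in luminescence marks inhibition.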
Pin1 inhibitor – inhibitors of human Pin1 | Q13526 | Pin1 FP peptide displacement, HiFluor488, 10 min | Potency, µM (doses to about 115 µM), actives largely listed as inhibitors | 0.009% of 390,000 active | AID 504891; active means well fitted inhibition curve with a large enough effect in the polarisation, with a control signal flat, not every such curve was filed as active; inconclusive means small, poorly fitted or top-dose-only effect, or effect the other way, or a change in a side signal; inactive means no such curve, though single readings can be large or run the other way; the % refers to the polarisation
GLP1R ag – agonists of human GLP-1 receptor; 0.007% of 380,000 active; Potency, µM (top dose mostly 45.6 µM), actives largely listed as activators; HEK293 GLP-1R CRE-luciferase, luminescence, 4-6 h; cells express a hypersensitive GLP-1R form; P43220; AID 624172
Tb PGK inh – T. brucei PGK inhibition; Potency, µM (series often up to 57.5 µM), usual class: inhibitors; P07378; PGK/GAPDH coupled, Kinase-Glo luminescence, 60 min; 0.043% of 380,000 active; AID 602233; further: nearly all actives have a fitted effect of over 60% in size
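Luminescent ATP detection (Kinase-Glo Plus) follows a 60-minute room-temperature incubation, with wells lacking PGK as controls. Buffer: 100 mM TEA (pH 7.6), 5 mM MgCl2, 0.01% Tween-20. Coupling enzyme GAPDH (100 nM final) supplies unstable 1,3-BPG in-well.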
HEK293 tox – cytotoxicity in counter-screen for GLP-1R inverse agonists | HEK293 cAMP-luciferase reporter cells, luminescence, 24 h | 0.13% of 410,000 active | AID 624418 | Potency, µM (highest dose often 38.3 µM), usual class: inhibitors;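 further: loss of luciferase light is scored as toxicity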
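Compound-treated cells are incubated 24 hr at 37 deg C under 5% CO2 after a 12 hour attachment period, then luciferase detection reagent is added and luminescence is measured following 12 min at room temperature; lowered signal indicates toxicity.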
TbPFK ATP – Tb phosphofructokinase inhibition, orthogonal luminescence. Potency, µM (doses to about 57.5 µM). shares compounds with Tb PFK inh-1. Tb PFK enzyme, ATP depletion, Kinase-Glo Plus luminescence. 47% of 1,100 active; calls by dose curve; further: nearly all actives have a fitted effect of over 60% in size
Tb PFK inh-2 – validation of T. brucei phosphofructokinase inhibitors; purified T. brucei PFK, ADP-Glo luminescence, 45 min; shares compounds with Tb PFK inh-1; AID 504637; Potency, µM (titrated, usually from 57.5 µM), most hits filed as inhibitors; 41% of 1,100 active; further: nearly all actives have a fitted effect of over 60% in size
Each line names hits and unclear results; the compound was inactive in the other large screens (follow-up assays come after a bar, where shown). This is a sample that favours compounds with a hit; in the whole collection about 1.8% have one here. Unless noted, the call rests on the fitted dose curve; in most records, active means well fitted curve in the direction sought with a large enough effect; inconclusive means small, poorly fitted or top-dose-only effect, or another doubt; inactive means no such curve, though single readings can be large; an effect the other way counts as inactive or inconclusive.

O=C(/C=C/c1ccc(S(=O)(=O)NCc2ccco2)cc1)NCc1cccc(Cl)c1	Tb PFK inh-1 26.9µM, GLP1R inv ag inconclusive | TbPFK ATP 21.3µM | Tb PFK inh-2 26.9µM
CCN(CC)Cc1nccn1-c1ccc([N+](=O)[O-])cc1C(=O)c1ccccc1Cl	none (no result: Tb PFK inh-1, GLP1R inv ag, Pin1 inhibitor, Tb PGK inh, HEK293 tox)
Cc1cc(C(=O)COC(=O)c2cc(Cl)c(O)c(Cl)c2)c(C)n1C	Tb PFK inh-1 17µM, Pin1 inhibitor inconclusive | TbPFK ATP inconclusive | Tb PFK inh-2 inactive
O=C(COc1ccc(F)c(Cl)c1)c1ccc[nH]1	Tb PFK inh-1 inconclusive | TbPFK ATP inconclusive | Tb PFK inh-2 inconclusive
CCOC(=O)c1cccc(NC(=O)NCc2ccc3c(c2)CCN3C(=O)c2ccccc2)c1	GLP1R inv ag inconclusive (no result: Tb PFK inh-1, GLP1R ag)
CCN(CC)c1ccc2nc3ccccc3[n+](CC)c2c1	Tb PFK inh-1 15.1µM, GLP1R inv ag inconclusive, Tb PGK inh inconclusive, HEK293 tox 11.2µM | TbPFK ATP inactive | Tb PFK inh-2 inconclusive
O=C(O)C(Cc1ccccc1)N1C(=O)/C(=C/C=C/c2ccco2)SC1=S (stereo not drawn)	Tb PFK inh-1 inconclusive, Pin1 inhibitor inconclusive, Tb PGK inh 12.6µM | TbPFK ATP 21.3µM | Tb PFK inh-2 inconclusive
COc1ccc(Nc2c(-c3cc(Br)ccc3O)nc3ncccn23)cc1OC	GLP1R inv ag inconclusive (no result: Tb PFK inh-1, GLP1R ag)
Cc1ccc(C)c(Cn2c(C(=O)O)c(C=O)c3ccccc32)c1	Pin1 inhibitor inconclusive
O=C(Nn1cnnc1)c1ccc(Cl)c([N+](=O)[O-])c1	Tb PFK inh-1 inconclusive | TbPFK ATP inactive | Tb PFK inh-2 inconclusive
CC(=O)N1CCc2cc(S(=O)(=O)N3CCN(c4ccc(C)cc4)C(C)C3)ccc21 (stereo not drawn)	none (no result: Tb PFK inh-1)
CCCOc1ccc(/C(O)=C2/C(=O)C(=O)N(CCCn3ccnc3)C2c2ccc(C)o2)cc1 (stereo not drawn)	Tb PFK inh-1 inconclusive | TbPFK ATP inconclusive | Tb PFK inh-2 30µM
O=c1oc2ccccc2c2c1nc(C(F)(F)F)n2-c1ccccc1	none
C=CC[C@H](CC(=O)N(CCO)Cc1ccccc1)C(=O)N[C@H](COC(=O)[C@@H](CC=C)Cc1ccc(F)cc1)Cc1ccccc1	none
O=C(/C=C/c1ccc(OCCCF)cc1)NCc1cccc(Cl)c1	Tb PFK inh-1 inconclusive | TbPFK ATP inconclusive | Tb PFK inh-2 inconclusive
CC[n+]1c(C)sc2cc(C)ccc21	Tb PFK inh-1 inconclusive | TbPFK ATP inactive | Tb PFK inh-2 inactive
CC(=O)OC1CC(OC2C(O)CC(OC3C(O)CC(O[C@H]4CC[C@]5(C)C6CC[C@]7(C)[C@@H](C8=CC(=O)OC8)[C@@H](O)C[C@]7(O)[C@@H]6CC[C@@H]5C4)OC3C)OC2C)OC(C)C1OC1OC(CO)C(O)C(O)C1O (stereo partly drawn)	none (no result: Tb PFK inh-1, GLP1R inv ag, Pin1 inhibitor, Tb PGK inh, HEK293 tox)
COc1ccc(CC(=O)Nc2ccc(C#N)c(Cl)c2)cc1S(=O)(=O)N1CCOCC1	none
COc1ccccc1NC(=S)N(Cc1ccco1)Cc1cc2cc(C)ccc2[nH]c1=O	GLP1R inv ag inconclusive, HEK293 tox inconclusive
Cc1nnc(Sc2cc(NCCO)c([N+](=O)[O-])c3nonc23)s1	Tb PFK inh-1 5.36µM, GLP1R inv ag inconclusive, Pin1 inhibitor inconclusive, HEK293 tox inconclusive | TbPFK ATP 1.35µM | Tb PFK inh-2 1.51µM
CN(C)CCN(C(=O)c1cc(Cl)sc1Cl)c1nc2ccc(F)cc2s1	GLP1R inv ag inconclusive
CC(C)CC1C(=O)N(Cc2cn(CC3CCCCC3)nn2)CCS(=O)(=O)N1Cc1ccc(-c2ccc(F)nc2)cc1 (stereo not drawn)	GLP1R inv ag inconclusive (no result: Tb PFK inh-1, Pin1 inhibitor)
CCCCC[C@H]1CCCCC[C@H](O)C[C@H](O)[C@@H](O)/C=C/C(=O)O1	none (no result: Tb PFK inh-1, Pin1 inhibitor, Tb PGK inh)
